Data published in PubChem BioAssay (EPA / NIEHS).
A structure can be active in one record and inactive in another. Active and inactive are the calls of the source. Rule for the calls: active = hit-call score of the fitted dose curve at least 0.9, where 1 is the maximum; inactive = score below 0.9.

Test: CCTE_Shafer_MEA_dev_per_burst_spike_percent: CCTE's Neural Network Formation Assay for Percent of Spikes in a Burst, Shafer Lab (AID 2284032)
Protocol: CCTE_Shafer_MEA_dev assay is conducted using Axion Biosystems 48 well microelectrode array (MEA) plates and Maestro recording system. Each well of the MEA plate contains a grid of 16 microelectrodes embedded in the culture surface. Electrically active cells, such as neurons, can be cultured over the electrodes, and electrical activity in these cells can be recorded extracellularly. The spontaneous firing of neurons is captured from each electrode on a microsecond timescale providing both temporally and spatially precise data. […] The CCTE_Shafer_MEA_dev assay uses primary cultures of rat cortical neurons. Recordings are made on days post-plating 5, 7, 9 and 12. As these cultures mature over time, neural networks develop functional activity and form cohesive networks in which electrical activity can be highly coordinated. CCTE_Shafer_MEA_dev_per_burst_spike_percent is 1 of 19 assay components of the CCTE_Shafer_MEA_dev assay. It measures the percentage of spikes (action potential firings) in a single-electrode burst (temporally-clustered group of spikes) as the total number spikes in bursts divided by the total number of spikes during a recording in a microelectrode array (MEA) using Axion Biosystems Maestro 768 channel amplifier with the AxIS adaptive spike detector. The percent of spikes in bursts is averaged across the actively bursting electrodes to report a well-mean value. To collapse across multiple recordings made on days post-plating 5, 7, 9 and 12, the trapezoidal area-under-the-curve of the component is calculated.Data from the assay component CCTE_Shafer_MEA_dev_per_burst_spike_percent was analyzed into 1 assay endpoint. This assay endpoint, CCTE_Shafer_MEA_dev_per_burst_spike_percent, was analyzed in the negative analysis fitting direction relative to DMSO as the negative control and baseline of activity. Using a type of functional reporter, gain or loss-of-signal activity can be used to understand electrical activity.
On the day prior to culture, each well was coated thoroughly with 150 uL of 0.05% polyethyleneimine (PEI, Sigma Cat P3143) in 50 mM HEPES (Sigma Cat H7523) at a pH of 8. The plate was incubated at 37C for one hour. PEI was rinsed out with 500 uL of sterile water three times. Plates were stored at 4C until the day of culture. This culture was plated at a seeding density of 1.5 x 10^5 cells/well on a 48-well MEA plate, prepared as described above. Cells were administered via a 25 uL media/laminin ([…]; Sigma Cat L2020-1MG) drop directly onto the microelectrode array, as adding the cells with the laminin results in better attachment than pre-coating with laminin. After 2 hours, an additional 475 uL of cortical media was added and the cells returned to the incubator. Exposure starts at day 0 of plating and is continued over twelve days of network development until the experiment is terminated. Cells are fed with fresh medium on DIV 5 and 9, following the recordings on those days. The entire volume of media in the well is exchanged and any vehicle or compound treatment is renewed. Complete details are found in OP-NHEERL/ISTD/SBB/TJS/2015-03-r0 (available on request, email shafer.tim@epa.gov). Measurement of the electrical activity is non-invasive, and recordings can be made from the same plate over multiple different days of the culture. In cortical neurons, this allows for the measurement of extracellular action potentials over the period during which networks form in the MEA plate.

Compound	outcome	AC50
O=C(O)C(F)(F)OC(F)(F)C(F)(F)OC(F)(F)F	inactive	
CCCCC(CC)COP(=O)(Oc1ccccc1)Oc1ccccc1 (stereo unspecified)	inactive	
O=C(O)C1C(C(=O)O)C2(Cl)C(Cl)=C(Cl)C1(Cl)C2(Cl)Cl (stereo unspecified)	inactive	
CCOP(=S)(OCC)SCSCC	inactive	74.7 µM (active)
OCC(F)(F)OC(F)(F)C(F)(F)OC(F)(F)C(F)(F)OC(F)(F)F	inactive	
CCCCC(CC)COC(=O)c1c(Br)c(Br)c(Br)c(Br)c1C(=O)OCC(CC)CCCC (stereo unspecified)	inactive	
O=S(=O)(c1ccc(O)cc1)c1ccc(O)cc1	inactive	
c1cc2c3c(cccc3c1)CC2	inactive	
O=C(O)C=CC(F)(C(F)(F)F)C(F)(F)F	inactive	
CCC1(c2ccccc2)C(=O)N=C(O)NC1=O (stereo unspecified)	inactive	
O=C(O)C(F)(F)C(F)(F)C(=O)O	inactive	
C=CC(=O)OCC(F)(F)C(F)F		5.66 µM (active)
c1ccc(OP(Oc2ccccc2)Oc2ccccc2)cc1	inactive	
O=C(O)C(F)(OC(F)(F)C(F)(F)C(F)(F)F)C(F)(F)F (stereo unspecified)	inactive	
CC(C)(C)c1ccccc1OP(=O)(Oc1ccccc1)Oc1ccccc1	inactive	26.2 µM (active)
CO/N=C(/C(=O)OC)c1ccccc1COc1ccccc1C		0.639 µM (active)
O=P(Oc1ccccc1)(Oc1ccccc1)Oc1ccccc1	inactive	
CC(O)C(F)(F)C(F)(F)F (stereo unspecified)	inactive	
ClC1=C(Cl)C2(Cl)C3C(Cl)C(Cl)CC3C1(Cl)C2(Cl)Cl (stereo unspecified)		6.7 µM (active)
OCC(F)(F)OC(F)(F)C(F)(F)OC(F)(F)CO	inactive	
CCOc1ccc(C(C)(C)COCc2cccc(Oc3ccccc3)c2)cc1		10 µM (active)
O=C(O)C(F)(F)OC(F)(F)C(F)(F)OC(F)(F)C(=O)O	inactive	
O=P1(N(CCCl)CCCl)NCCCO1 (stereo unspecified)	inactive	
OCC(F)(F)OC(F)(F)C(F)(F)OC(F)(F)C(F)(F)OC(F)(F)CO	inactive	
